Measurements reported in paper PMC7862700, “An all-to-all approach to the identification of sequence-specific readers for epigenetic DNA modifications on cytosine”.

Legend:
Assay in all cases: DAPPL (digital affinity profiling via proximity ligation, sequencing); 10 mM Tris-HCl pH 7.5, 50 mM NaCl, 1 mM DTT, 4% glycerol, room temperature, 30 min; GST-TFs on glutathione beads, 16-mer random dsDNA library, 0.1% formaldehyde crosslink after washing; high values mean tight binding
Conditions in all cases: protein: recombinant; tags: N-terminal GST; dsDNA, one strand shown
FLI1 = target: T1, FLI1 (Homo sapiens, UniProt Q01543 1-452)
T1 sequence: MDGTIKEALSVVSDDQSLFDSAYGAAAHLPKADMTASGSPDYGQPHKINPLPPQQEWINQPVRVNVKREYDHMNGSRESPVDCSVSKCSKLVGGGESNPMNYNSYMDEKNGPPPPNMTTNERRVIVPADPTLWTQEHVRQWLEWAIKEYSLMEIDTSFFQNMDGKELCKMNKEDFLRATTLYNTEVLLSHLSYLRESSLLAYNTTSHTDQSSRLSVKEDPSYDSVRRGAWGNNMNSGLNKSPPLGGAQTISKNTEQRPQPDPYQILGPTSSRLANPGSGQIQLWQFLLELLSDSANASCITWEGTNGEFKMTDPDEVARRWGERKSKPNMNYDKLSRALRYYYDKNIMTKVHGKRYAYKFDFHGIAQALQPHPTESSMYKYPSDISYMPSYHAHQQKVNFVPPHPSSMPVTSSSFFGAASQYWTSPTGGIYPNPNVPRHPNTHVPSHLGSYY
Procedure, shortened: (§1)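 GST fusions of human transcription factors were expressed in yeast and captured with glutathione beads. Once given DNA barcodes and pooled alongside a tag-only sample, they were incubated for 30 min at room temperature with 200 nmole of a random double-stranded 16-mer DNA library in Tris/NaCl/DTT/glycerol buffer, then washed, crosslinked (0.1% formaldehyde), proximity-ligated, PCR-amplified and sequenced on an Illumina NextSeq500. The binding signal of each hexamer is its read frequency for a factor divided by its frequency for the tag-only sample.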

ELK1 = target: T2, ELK1 (Homo sapiens, UniProt P19419 1-428)
T2 sequence: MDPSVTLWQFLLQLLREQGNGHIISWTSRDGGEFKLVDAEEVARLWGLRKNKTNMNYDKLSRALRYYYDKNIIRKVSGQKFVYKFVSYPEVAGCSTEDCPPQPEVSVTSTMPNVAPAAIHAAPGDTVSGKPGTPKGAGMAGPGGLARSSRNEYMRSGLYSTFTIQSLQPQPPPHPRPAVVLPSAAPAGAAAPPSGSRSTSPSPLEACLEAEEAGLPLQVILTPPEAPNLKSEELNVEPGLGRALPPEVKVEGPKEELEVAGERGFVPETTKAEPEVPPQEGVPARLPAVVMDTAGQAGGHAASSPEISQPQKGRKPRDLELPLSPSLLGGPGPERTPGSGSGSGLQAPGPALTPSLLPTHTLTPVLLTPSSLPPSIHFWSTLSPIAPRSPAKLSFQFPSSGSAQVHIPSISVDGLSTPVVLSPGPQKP
Procedure, shortened: as §1

GABPA = target: T3, GABPA (Homo sapiens, UniProt Q06546 1-454)
T3 sequence: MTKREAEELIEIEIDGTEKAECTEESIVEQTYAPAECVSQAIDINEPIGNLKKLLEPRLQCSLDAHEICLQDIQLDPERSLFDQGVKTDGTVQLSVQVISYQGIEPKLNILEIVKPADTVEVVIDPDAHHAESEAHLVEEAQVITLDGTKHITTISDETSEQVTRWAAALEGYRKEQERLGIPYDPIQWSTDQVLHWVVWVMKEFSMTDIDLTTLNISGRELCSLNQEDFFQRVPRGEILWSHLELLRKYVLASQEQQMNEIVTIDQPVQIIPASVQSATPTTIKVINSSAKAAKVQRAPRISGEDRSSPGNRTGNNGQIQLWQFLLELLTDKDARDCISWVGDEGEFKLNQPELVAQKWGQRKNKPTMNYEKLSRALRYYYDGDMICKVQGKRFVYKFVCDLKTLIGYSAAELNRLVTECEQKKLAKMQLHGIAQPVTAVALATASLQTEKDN
Procedure, shortened: as §1

ERG = target: T4, ERG (Homo sapiens, UniProt P11308 1-479)
T4 sequence: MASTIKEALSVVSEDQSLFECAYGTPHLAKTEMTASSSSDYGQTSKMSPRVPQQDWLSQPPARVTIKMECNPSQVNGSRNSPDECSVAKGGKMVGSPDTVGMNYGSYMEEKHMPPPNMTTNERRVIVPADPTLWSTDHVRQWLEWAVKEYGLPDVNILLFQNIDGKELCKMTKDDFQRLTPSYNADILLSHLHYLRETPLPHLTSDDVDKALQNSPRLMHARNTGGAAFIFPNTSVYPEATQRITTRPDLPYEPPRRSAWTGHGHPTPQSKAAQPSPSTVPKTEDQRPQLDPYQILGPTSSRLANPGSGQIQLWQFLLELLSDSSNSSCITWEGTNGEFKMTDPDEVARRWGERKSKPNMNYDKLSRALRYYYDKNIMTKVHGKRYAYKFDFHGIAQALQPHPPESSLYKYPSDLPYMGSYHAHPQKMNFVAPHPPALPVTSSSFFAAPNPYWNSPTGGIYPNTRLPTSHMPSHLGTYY
Procedure, shortened: as §1

ELF1 = ELF1 (Homo sapiens, UniProt P32519 1-619)
Procedure, shortened: as §1

EHF = target: T5, EHF (Homo sapiens, UniProt Q9NZC4 1-300)
T5 sequence: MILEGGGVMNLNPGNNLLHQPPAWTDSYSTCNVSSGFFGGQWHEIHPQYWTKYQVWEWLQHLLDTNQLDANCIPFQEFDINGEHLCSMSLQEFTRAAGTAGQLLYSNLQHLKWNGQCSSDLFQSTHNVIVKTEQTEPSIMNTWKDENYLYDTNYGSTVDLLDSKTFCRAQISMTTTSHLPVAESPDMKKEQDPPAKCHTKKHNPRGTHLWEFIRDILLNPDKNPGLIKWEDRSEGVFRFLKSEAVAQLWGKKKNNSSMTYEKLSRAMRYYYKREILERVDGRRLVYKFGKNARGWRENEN
Procedure, shortened: as §1

SPI1 = SPI1 (Homo sapiens, UniProt P17947 1-270)
Procedure, shortened: as §1

SPIB = SPIB (Homo sapiens, UniProt Q01892 1-262)
Procedure, shortened: as §1

ELK3 = target: T6, ELK3 (Homo sapiens, UniProt P41970 1-407)
T6 sequence: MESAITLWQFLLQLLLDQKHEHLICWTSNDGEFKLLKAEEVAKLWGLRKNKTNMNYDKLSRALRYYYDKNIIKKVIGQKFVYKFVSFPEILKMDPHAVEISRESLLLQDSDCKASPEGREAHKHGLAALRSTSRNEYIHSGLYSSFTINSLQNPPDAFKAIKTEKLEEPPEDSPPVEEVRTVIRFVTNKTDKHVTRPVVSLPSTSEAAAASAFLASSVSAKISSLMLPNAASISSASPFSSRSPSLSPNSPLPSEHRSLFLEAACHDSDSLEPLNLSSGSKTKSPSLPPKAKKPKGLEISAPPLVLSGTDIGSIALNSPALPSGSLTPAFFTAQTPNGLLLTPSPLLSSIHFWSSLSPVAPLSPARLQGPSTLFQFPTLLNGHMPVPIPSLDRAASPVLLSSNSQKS
Procedure, shortened: as §1

ETV5 = ETV5 (Homo sapiens, UniProt P41161 1-510)
Procedure, shortened: as §1

ELF4 = ELF4 (Homo sapiens, UniProt Q99607 1-663)
Procedure, shortened: as §1

ETV1 = ETV1 (Homo sapiens, UniProt P50549 1-477)
Procedure, shortened: as §1

ERF = target: T7, ERF (Homo sapiens, UniProt P50548 1-548)
T7 sequence: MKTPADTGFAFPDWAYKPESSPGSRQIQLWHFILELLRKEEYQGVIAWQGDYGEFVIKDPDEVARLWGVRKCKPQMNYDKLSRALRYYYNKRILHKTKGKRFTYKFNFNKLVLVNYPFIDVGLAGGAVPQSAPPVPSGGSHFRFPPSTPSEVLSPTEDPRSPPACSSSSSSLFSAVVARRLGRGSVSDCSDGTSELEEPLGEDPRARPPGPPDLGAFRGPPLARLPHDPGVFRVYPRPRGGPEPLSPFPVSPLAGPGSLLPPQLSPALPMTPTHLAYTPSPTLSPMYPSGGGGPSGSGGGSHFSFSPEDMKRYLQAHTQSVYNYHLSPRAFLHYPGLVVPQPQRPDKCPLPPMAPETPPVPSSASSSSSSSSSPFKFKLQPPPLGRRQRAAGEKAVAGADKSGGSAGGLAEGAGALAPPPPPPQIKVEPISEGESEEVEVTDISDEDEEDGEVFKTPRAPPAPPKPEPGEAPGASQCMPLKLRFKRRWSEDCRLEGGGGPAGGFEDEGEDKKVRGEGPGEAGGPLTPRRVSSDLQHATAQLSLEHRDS
Procedure, shortened: as §1

ETV3L = target: T8, ETV3L (Homo sapiens, UniProt Q6ZN32 1-361)
T8 sequence: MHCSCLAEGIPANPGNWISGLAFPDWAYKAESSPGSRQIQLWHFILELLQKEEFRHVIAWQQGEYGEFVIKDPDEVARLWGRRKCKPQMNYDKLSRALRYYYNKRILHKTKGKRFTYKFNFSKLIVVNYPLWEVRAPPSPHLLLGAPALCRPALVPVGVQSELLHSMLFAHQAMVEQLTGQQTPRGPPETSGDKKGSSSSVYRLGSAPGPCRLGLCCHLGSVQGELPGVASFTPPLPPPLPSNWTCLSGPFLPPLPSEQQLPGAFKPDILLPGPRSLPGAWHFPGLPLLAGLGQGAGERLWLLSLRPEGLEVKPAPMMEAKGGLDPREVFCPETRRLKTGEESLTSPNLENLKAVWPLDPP
Procedure, shortened: as §1

ETS2 = target: T9, ETS2 (Homo sapiens, UniProt P15036 1-469)
T9 sequence: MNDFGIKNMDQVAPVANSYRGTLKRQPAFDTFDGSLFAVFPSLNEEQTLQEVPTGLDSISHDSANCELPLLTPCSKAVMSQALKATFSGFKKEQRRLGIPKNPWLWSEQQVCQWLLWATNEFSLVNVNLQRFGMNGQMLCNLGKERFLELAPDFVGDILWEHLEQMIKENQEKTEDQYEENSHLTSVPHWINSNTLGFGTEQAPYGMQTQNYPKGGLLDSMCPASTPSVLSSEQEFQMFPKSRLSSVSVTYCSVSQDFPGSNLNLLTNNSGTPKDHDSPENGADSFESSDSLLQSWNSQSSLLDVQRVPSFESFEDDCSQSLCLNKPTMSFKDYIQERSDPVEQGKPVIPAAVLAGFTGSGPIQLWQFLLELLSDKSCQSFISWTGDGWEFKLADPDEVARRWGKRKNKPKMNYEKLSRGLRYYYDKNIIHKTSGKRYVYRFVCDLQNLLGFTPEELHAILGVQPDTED
Procedure, shortened: as §1

ELF5 = target: T10, ELF5 (Homo sapiens, UniProt Q9UKW6-2 1-255)
T10 sequence: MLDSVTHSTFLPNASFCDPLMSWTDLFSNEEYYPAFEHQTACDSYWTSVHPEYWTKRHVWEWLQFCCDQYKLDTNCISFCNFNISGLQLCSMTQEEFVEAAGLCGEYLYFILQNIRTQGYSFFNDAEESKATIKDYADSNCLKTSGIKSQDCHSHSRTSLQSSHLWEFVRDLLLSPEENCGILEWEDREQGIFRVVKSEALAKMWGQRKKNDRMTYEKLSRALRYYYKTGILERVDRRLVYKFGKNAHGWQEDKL
Procedure, shortened: as §1

ETV3 = target: T11, ETV3 (Homo sapiens, UniProt P41162-2 1-143)
T11 sequence: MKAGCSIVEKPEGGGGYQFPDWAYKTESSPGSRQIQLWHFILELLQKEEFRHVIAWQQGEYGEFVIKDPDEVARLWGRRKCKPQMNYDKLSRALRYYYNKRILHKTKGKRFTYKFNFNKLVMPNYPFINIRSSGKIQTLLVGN
Procedure, shortened: as §1

ETV6 = ETV6 (Homo sapiens, UniProt P41212 1-452)
Procedure, shortened: as §1

Chain of ETV5 (P41161 whole entry): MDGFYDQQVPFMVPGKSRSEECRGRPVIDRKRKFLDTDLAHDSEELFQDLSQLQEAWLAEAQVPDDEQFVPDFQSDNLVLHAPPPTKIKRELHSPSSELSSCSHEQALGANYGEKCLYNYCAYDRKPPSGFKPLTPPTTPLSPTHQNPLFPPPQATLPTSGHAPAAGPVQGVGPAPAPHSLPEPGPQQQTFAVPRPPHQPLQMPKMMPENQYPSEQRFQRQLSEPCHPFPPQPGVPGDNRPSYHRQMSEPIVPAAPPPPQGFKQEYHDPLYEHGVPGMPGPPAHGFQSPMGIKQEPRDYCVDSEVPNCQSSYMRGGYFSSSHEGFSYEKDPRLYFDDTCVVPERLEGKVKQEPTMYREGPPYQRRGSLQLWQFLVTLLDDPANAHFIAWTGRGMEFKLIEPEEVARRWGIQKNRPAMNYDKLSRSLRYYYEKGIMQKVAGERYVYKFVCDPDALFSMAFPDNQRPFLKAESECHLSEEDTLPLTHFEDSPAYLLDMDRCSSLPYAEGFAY
Chain of ETV6 (P41212 whole entry): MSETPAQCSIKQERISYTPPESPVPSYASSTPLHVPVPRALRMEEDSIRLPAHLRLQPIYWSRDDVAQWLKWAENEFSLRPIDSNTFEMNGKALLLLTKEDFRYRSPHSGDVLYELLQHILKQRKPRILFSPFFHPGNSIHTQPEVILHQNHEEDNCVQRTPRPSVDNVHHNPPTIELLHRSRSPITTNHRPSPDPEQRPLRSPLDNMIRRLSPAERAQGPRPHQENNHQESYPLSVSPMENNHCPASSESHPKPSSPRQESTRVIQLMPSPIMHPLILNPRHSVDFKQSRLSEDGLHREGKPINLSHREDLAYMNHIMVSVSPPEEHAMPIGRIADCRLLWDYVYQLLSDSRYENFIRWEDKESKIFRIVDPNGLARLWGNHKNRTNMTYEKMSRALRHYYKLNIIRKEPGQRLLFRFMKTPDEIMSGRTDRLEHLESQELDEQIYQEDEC
Chain of ETV1 (P50549 whole entry): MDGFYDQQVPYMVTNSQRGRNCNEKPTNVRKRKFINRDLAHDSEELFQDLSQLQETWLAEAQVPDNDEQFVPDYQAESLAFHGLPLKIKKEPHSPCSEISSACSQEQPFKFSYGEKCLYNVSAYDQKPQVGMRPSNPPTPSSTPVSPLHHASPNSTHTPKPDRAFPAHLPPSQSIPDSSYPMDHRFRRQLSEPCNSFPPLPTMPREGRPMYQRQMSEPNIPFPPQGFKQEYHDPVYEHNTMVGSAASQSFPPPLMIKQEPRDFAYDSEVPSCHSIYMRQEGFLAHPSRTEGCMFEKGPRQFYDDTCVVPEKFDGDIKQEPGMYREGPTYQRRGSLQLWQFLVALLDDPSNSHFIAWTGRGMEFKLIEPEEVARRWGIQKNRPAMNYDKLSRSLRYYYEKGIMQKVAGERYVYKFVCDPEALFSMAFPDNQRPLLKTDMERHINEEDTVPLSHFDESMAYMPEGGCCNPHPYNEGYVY
Chain of ELF4 (Q99607 whole entry): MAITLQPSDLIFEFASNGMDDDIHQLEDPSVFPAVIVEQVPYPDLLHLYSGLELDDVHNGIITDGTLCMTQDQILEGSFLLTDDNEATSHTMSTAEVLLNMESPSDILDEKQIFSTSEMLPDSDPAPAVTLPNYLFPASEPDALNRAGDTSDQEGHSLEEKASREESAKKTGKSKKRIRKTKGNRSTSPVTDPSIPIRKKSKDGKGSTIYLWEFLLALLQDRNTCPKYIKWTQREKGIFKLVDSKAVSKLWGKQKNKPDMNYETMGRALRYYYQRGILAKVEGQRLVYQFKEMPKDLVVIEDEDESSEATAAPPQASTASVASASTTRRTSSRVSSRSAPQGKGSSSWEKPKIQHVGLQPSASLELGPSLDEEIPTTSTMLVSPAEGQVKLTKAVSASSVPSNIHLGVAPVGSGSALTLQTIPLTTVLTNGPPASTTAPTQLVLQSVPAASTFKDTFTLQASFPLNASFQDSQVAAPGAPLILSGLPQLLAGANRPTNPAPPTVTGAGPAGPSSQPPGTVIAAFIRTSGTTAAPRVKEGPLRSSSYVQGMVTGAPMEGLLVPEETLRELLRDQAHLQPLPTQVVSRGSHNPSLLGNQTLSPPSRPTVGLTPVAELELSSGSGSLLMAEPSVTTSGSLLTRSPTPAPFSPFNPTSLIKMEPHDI
Chain of ELF1 (P32519 whole entry): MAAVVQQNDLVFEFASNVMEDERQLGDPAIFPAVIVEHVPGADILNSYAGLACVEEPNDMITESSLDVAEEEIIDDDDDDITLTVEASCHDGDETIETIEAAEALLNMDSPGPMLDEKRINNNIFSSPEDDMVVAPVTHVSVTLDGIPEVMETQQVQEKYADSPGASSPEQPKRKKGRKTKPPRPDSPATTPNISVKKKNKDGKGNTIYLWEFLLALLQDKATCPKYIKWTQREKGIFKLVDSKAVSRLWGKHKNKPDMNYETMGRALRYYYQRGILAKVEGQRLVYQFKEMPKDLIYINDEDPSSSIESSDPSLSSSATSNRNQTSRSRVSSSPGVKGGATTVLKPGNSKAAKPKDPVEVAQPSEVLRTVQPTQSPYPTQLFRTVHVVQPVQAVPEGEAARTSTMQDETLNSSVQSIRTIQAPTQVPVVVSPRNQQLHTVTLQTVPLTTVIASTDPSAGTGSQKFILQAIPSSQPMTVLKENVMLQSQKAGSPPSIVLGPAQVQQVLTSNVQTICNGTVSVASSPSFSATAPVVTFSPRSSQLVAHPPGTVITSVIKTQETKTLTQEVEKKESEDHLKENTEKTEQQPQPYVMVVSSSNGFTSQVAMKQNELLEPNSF
Chain of SPIB (Q01892 whole entry): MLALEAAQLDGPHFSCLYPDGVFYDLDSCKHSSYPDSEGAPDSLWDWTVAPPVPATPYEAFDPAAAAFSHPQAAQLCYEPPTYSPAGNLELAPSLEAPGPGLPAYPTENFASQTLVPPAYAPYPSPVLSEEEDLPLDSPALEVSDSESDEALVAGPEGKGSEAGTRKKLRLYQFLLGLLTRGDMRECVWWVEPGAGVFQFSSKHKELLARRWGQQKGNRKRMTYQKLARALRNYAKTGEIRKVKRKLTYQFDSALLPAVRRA

In the case of GTAGCT, the binding signal (FLI1) is reported as 1.15 fold enrichment (6-mer frequency, TF over GST control), the binding signal (ELK1) is reported as 1.08 fold enrichment (6-mer frequency, TF over GST control) and the binding signal (GABPA) is reported as 1.12 fold enrichment (6-mer frequency, TF over GST control). For the same sequence, the binding signal (ERG) was 1.05 fold enrichment (6-mer frequency, TF over GST control), the binding signal (ELF1) was 1.06 fold enrichment (6-mer frequency, TF over GST control) and the binding signal (EHF) was 1.12 fold enrichment (6-mer frequency, TF over GST control). The binding signal (SPI1) was 1.09 fold enrichment (6-mer frequency, TF over GST control), the binding signal (SPIB) was 1.18 fold enrichment (6-mer frequency, TF over GST control) and the binding signal (ELK3) was 1.07 fold enrichment (6-mer frequency, TF over GST control). The binding signal (ETV5) was 1.14 fold enrichment (6-mer frequency, TF over GST control), the binding signal (ELF4) was 1.1 fold enrichment (6-mer frequency, TF over GST control) and the binding signal (ETV1) was 1.13 fold enrichment (6-mer frequency, TF over GST control). The binding signal (ERF) was 1.1 fold enrichment (6-mer frequency, TF over GST control), the binding signal (ETV3L) was 1.08 fold enrichment (6-mer frequency, TF over GST control) and the binding signal (ETS2) was 1.13 fold enrichment (6-mer frequency, TF over GST control). The binding signal (ELF5) was 1.07 fold enrichment (6-mer frequency, TF over GST control), the binding signal (ETV3) was 1.09 fold enrichment (6-mer frequency, TF over GST control) and the binding signal (ETV6) was 1.06 fold enrichment (6-mer frequency, TF over GST control).
